Screening results from PubChem.
Most compounds without a hit are left out; they make up all but 4% or so of the library.
BoNT-F LC inh: BoNT/F light chain protease inhibitors, primary screen, biochemical, flow cytometry, MLPCN library | inhibition, % at 10 µM | Multiplex microsphere protease cleavage assay | actives 0.22% (n = 360,000) | Botulinum neurotoxin type F light chain protease (Clostridium botulinum) | AID 588497, 2011; in the data active means inhibition above about 35%, passing the limit was not always enough; inconclusive means no clear call, values can overlap the other calls
Anthrax LF inh2: Bacillus anthracis LF protease inhibitors, primary screen, biochemical, multiplex microsphere, MLPCN library; Lethal factor (Bacillus anthracis), P15917; multiplex microsphere protease cleavage assay; inhibition, % at 10 µM; actives 0.12% (n = 360,000); AID 588501, 2011
BoNT-A LC inh2: BoNT/A light chain protease inhibitors, primary screen, biochemical, flow cytometry, MLPCN library; inhibition, % at 10 µM; multiplex microsphere protease substrate cleavage; AID 588499, 2011; actives 0.17% (n = 360,000)
VHR inh abs: VHR1 phosphatase inhibitors, primary screen, biochemical, absorbance, uHTS | AID 1654, 2009 | recombinant VHR phosphatase, pNPP absorbance | actives 0.52% (n = 290,000) | inhibition, % at 13.3 µM | Dual specificity protein phosphatase 3 (Homo sapiens), P51452; in the data active means inhibition above about 50%
Target sequence (P51452 whole entry, looked up): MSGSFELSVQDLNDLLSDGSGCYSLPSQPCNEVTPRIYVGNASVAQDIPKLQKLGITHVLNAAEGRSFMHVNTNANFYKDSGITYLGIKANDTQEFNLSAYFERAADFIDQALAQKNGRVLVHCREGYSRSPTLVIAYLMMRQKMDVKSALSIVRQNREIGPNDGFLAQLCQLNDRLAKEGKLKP
MazF activator: activators of E. coli MazEF toxin-antitoxin RNase, primary screen, biochemical, fluorescence, uHTS. Endoribonuclease toxin MazF (Escherichia coli (strain K12)), P0AE70. FAM/BHQ RNA-DNA oligo cleavage fluorescence, 5 h. activation, % at 20 µM. actives 0.32% (n = 350,000). AID 504720, 2011; in the data active means activation above about 50%
Target sequence (P0AE70 whole entry, looked up): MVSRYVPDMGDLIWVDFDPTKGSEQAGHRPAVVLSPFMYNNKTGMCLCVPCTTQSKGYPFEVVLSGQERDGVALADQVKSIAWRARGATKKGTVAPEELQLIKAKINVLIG
Bead autofluor: counter-screen for toxin protease inhibitors: compound fluorescence; compound autofluorescence counterscreen, microsphere flow cytometry; hits give high values; fluorescence intensity (test concentration not listed); actives 3.1% (n = 360,000); in the data active means fluorescence intensity above about 16000; inconclusive means no clear call, values can overlap the other calls
Of the large screens only hits and unclear results are named; the others gave an inactive call. Unless noted, no stated cut-off is given here; in the data, active means inhibition above about 30%; inconclusive means no clear call, values can overlap the other calls; inactive means below that.

CC1(C)CC(=O)C=C(NNC(=O)c2ccccc2O)C1	Bead autofluor 16377
COc1ccc(-n2c(COc3ccccc3)nnc2SCc2ccc(C#N)cc2)cc1	Bead autofluor 19781
CC1CCCN(CCCNC(=O)c2ccc(NC(=O)C3=CSCCO3)cc2)C1 (centres undefined)	none
c1ccc(-n2ncc3c(NC4CCCCCC4)ncnc32)cc1	none
Cc1ccccc1N=Cc1c(O)n(-c2nccs2)c(=O)c2ccccc12	none
COc1cc(C(=O)OC2CCN(C)CC2)cc(OC)c1OC	none (no result: BoNT-F LC inh, Anthrax LF inh2, BoNT-A LC inh2, Bead autofluor)
CC(=O)Nc1nonc1C(=O)N1CCC(C)CC1	Bead autofluor 20925
COCCn1c(=S)[nH]c2cc(C(=O)NCc3ccccc3)ccc2c1=O	none (no result: VHR inh abs)
CCN1C(=S)SC(=O)C1=C1C=C(C)OC(C)=C1	MazF activator active, Bead autofluor inconclusive
CS(=O)(=O)c1nc2ccccc2n1Cc1ccccc1	Bead autofluor 23807
CCCNC(=O)c1ccccc1NC(=O)c1ccc2c(c1)NC(=O)C(C)S2 (centres undefined)	none
O=S(=O)(NCc1ccccc1)c1cccc(S(=O)(=O)N2CCOCC2)c1	Bead autofluor 21829
CCCCCCC1CCC(c2nc(-c3ccncc3)no2)CC1 (centres undefined)	none
O=C(c1ccco1)N1CCN(C(=O)C2CCN(S(=O)(=O)c3cccs3)CC2)CC1	Bead autofluor 18565
CCOC(=O)c1ccc(-c2cccc(C(F)(F)F)c2)nc1C	Bead autofluor 22705
CC1(C)CC(=O)C=C(c2cccc(CO)c2)C1	none (no result: VHR inh abs)
CCCc1cc(=O)[nH]c(SCC(=O)NC2CCCCCCC2)n1	none (no result: VHR inh abs)
O=C(NC(NC(=S)N1CCOCC1)C(Cl)(Cl)Cl)c1ccc(Cl)cc1 (centres undefined)	none
c1ccc(Cn2nnc3c(NCCN4CCOCC4)ncnc32)cc1	Bead autofluor 22975
Cc1cc(/C(=N/O)C(C)(C)NO)ccc1Cl	Bead autofluor 22038
Cc1ccccc1OCCCCCn1ccnc1	Bead autofluor 24874
C/C(=N\NC(=O)C1COc2ccccc2O1)c1cccs1 (centres undefined)	none
CC(C)CCNC(=O)C(c1ccco1)N(Cc1ccc(F)cc1)C(=O)c1snc(C(N)=O)c1N (centres undefined)	Bead autofluor 19358
Cc1ccc(S(=O)(=O)C2C(=O)N(C)C3(C)CC2c2ccccc2O3)cc1 (centres undefined)	none
COc1ccc(OC)c(-n2c(-c3cccc(C)c3)n[nH]c2=S)c1	none
O=C(c1ccccc1)N1CCCC(C(=O)N2CCc3ccccc3C2)C1 (centres undefined)	none
Cc1cc2cc(CN(Cc3ccc4c(c3)OCO4)C(=O)c3ccco3)c(=O)[nH]c2cc1C	none
Cc1ccc(NC(=O)C2C3C=CC4(O3)C2C(=O)N(CCCN2CCCCC2)C4C(=O)NC2CCCCC2)cc1Cl (centres undefined)	none
C=CCn1c(SCC(=O)Nc2cccc3ccccc23)nnc1-c1cnccn1	Bead autofluor 16132
Fc1cccc(/C=N/Nc2ccc3ccccc3n2)c1	none
CNc1ccc(Br)cc(C(=O)/C=C/c2ccc3c(c2)OCO3)c1=O	none
Cc1c(Cl)cccc1NC(=S)NCCc1ccc(S(N)(=O)=O)cc1	none
O=C(CNC(=O)c1cccs1)NCC(=O)OCc1cccc(Cl)c1	none
O=C1CC(N2CCN(c3cccc(C(F)(F)F)c3)CC2)C(=O)N1c1ccc(F)cc1 (centres undefined)	Bead autofluor 22486
CCOC(=O)N1CCC(Nc2nc(OC)nc(OC)n2)CC1	BoNT-A LC inh2 inconclusive, Bead autofluor 22300
CCOC(=O)C1=CN(Cc2cccc(F)c2)S(=O)(=O)N(C)C1c1cccc(OC)c1 (centres undefined)	MazF activator 50 (no result: VHR inh abs)
O=C(NC(=S)NCc1ccccc1)c1cccc(Cl)c1	none (no result: BoNT-F LC inh, Anthrax LF inh2, BoNT-A LC inh2, Bead autofluor)
CCCCCOC(=O)c1c(N)n(CCOC)c2nc3ccccc3nc12	Bead autofluor 20661
Cc1ccc(C)c(NC(=S)NNC(=O)c2ccc(Br)o2)c1	Bead autofluor 21935
